Assay outcomes as filed in PubChem BioAssay.
Compounds with a hit are over-represented: about 2.3% of the library has one in this group of screens.
HSP90 inh = HSP90 inhibitors, primary screen, cell lysate, luminescence; actives 0.91% (n = 290,000); inhibition, % at 5.6 µM; Rabbit reticulocyte lysate, luciferase refolding luminescence, 3 h; Heat shock protein HSP 90 (rabbit reticulocyte lysate; luciferase refolding);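 active = inhibition above the screen-wide mean plus 3 SD, computed separately per campaign, cut at about 16% in these data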;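 also: inhibitors lower the luminescence because luciferase stays unfolded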
LGR2 inh = inhibitors of bursicon-induced LGR2 CRE-luciferase signal, primary screen, cell-based, HEK293, CRE-luciferase reporter, bursicon stimulation. Drosophila bursicon receptor LGR2 (rickets). bursicon-stimulated, 4 h. inhibition, % at 9.99 µM. actives 0.35% (n = 380,000). AID 720647, 2013;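 active = drop in luminescence signal, shown as inhibition above about 50% in the replicate tests, limit read from the data, passing the limit was not always enough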;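 also: agonist challenge used bursicon conditioned medium at about half maximal strength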
SENP8 block-1 = SENP8 protease inhibitors, primary screen, biochemical, luminescence; actives 1.2% (n = 330,000); inhibition, % at 10 µM; AID 2540, 2010; purified SENP8, Z-RLRGG-aminoluciferin cleavage; Sentrin-specific protease 8 (Homo sapiens), Q96LD8; in the data active = inhibition above about 50%
Target sequence (Q96LD8 whole entry, looked up): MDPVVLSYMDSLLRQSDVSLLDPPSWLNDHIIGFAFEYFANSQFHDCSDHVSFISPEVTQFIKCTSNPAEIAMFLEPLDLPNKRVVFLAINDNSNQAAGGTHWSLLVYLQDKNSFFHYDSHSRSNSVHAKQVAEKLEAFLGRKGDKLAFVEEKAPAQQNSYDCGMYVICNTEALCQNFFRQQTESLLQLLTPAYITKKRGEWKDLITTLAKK
SENP8 block-2 = human SENP8 protease inhibitors, primary screen, biochemical, fluorescence, Nedd8 protein substrate, uHTS. actives 0.64% (n = 360,000). recombinant SENP8. AID 602440, 2012. Sentrin-specific protease 8 (Homo sapiens), Q96LD8. inhibition, % at 20 µM; in the data active = inhibition mostly above about 40%, no sharp cut-off; inactive = mostly below about 27%
SENP7 block = SENP7 protease inhibitors, primary screen, biochemical, luminescence, uHTS. Sentrin-specific protease 7 (Homo sapiens), Q9BQF6. recombinant SENP7, Z-RLRGG-aminoluciferin luminescence, 40 min. inhibition, % at 5 µM. actives 1.5% (n = 330,000). AID 434973, 2010;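 active = inhibition above about 50% at the single test dose, limit read from the data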
Target sequence (Q9BQF6 706-1050 limits assumed): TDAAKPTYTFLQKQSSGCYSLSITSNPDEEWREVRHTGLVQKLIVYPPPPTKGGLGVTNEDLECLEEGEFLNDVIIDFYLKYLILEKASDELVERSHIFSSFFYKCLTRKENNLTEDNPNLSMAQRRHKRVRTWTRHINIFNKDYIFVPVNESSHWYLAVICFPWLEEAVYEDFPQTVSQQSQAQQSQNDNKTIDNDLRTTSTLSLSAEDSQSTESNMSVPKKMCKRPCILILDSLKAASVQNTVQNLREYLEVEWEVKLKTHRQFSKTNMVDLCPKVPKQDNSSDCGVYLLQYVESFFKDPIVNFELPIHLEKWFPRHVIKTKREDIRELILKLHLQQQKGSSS
SENP6 block = SENP6 protease inhibitors, primary screen, biochemical, luminescence, uHTS; actives 1.8% (n = 330,000); inhibition, % at 10 µM; Recombinant SENP6 catalytic domain, aminoluciferin luminescence; AID 2599, 2010; Sentrin-specific protease 6 (Homo sapiens), Q9GZR1;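 active = inhibition above about 50% at the single tested dose, limit read from the data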
Large screens that a line does not name were inactive; ! = not confirmed by another sample.

CCCc1ccc(C(=O)NC(=O)c2ccccc2O)cc1	SENP8 block-1 61.8, SENP6 block 72.9 (no result: LGR2 inh)
COc1ccc(CC2=C(O)c3ccccc3C(=O)C2=O)cc1	SENP8 block-2 68.4
COc1ccc(-c2nc(-c3ccc(Br)cc3)no2)c(OC)c1	none (no result: LGR2 inh)
CCC(=O)N/N=C/c1ccc(-c2ccc([N+](=O)[O-])cc2)o1	none
Cc1sc(NC(=O)c2cccs2)nc1-c1ccccc1	none (no result: LGR2 inh)
Cc1oc(-c2ccoc2)nc1CN(CC1CCC(=O)N1)C(C)C (stereo not drawn)	none (no result: LGR2 inh)
C[C@@H]1CCCCO[C@@H](CN(C)S(=O)(=O)c2ccc(F)cc2)[C@H](C)CN([C@H](C)CO)C(=O)c2cc(NC(=O)C3CCCCC3)ccc2O1	none (no result: HSP90 inh, SENP8 block-1, SENP8 block-2, SENP7 block, SENP6 block)
COc1cccc(S(=O)(=O)N2C[C@H](O)COC[C@@H]3O[C@H](CC(=O)N4CCN(C)CC4)CC[C@H]32)c1	none (no result: HSP90 inh, SENP8 block-1, SENP8 block-2, SENP7 block, SENP6 block)
OCCCNc1cc(-c2ccnc(Nc3cccc(Cl)c3)n2)ccn1	LGR2 inh 102 (no result: HSP90 inh)
Cc1[nH]c2ccccc2c1N=Nc1ccc(F)cc1	SENP8 block-2 47
COc1ccccc1-c1cc2nc(-c3ccccc3)cc(N3CCN(C(=O)c4ccoc4)CC3)n2n1	none (no result: HSP90 inh, SENP8 block-1, SENP7 block, SENP6 block)
CC(C)C[C@H](NC(=O)N1CC(=O)Nc2ccccc21)C(=O)N[C@@H](Cc1c[nH]c2ccccc12)C(=O)O	none
COc1cc([N+](=O)[O-])cc(/C=N/NC(=O)C(O)(c2ccccc2)c2ccccc2)c1O	SENP8 block-2 50.2
C[C@H](CO)N1C[C@H](C)[C@H](CN(C)Cc2ccc(-c3ccccc3)cc2)Oc2c(NS(=O)(=O)c3cccs3)cccc2C1=O	none (no result: HSP90 inh, SENP8 block-1, SENP8 block-2, SENP7 block, SENP6 block)
CCC(=O)Nc1ccc(/C=C(\C(C)=O)C(=O)c2ccccc2)cc1	LGR2 inh 52
COc1cccc(C=Nc2cc(C)cc(C)c2)c1O	none
C[C@@H]1CN([C@@H](C)CO)C(=O)c2cc(NC(=O)c3ccncc3)ccc2O[C@@H](C)CCCCO[C@H]1CN(C)C(=O)C1CCCCC1	none (no result: HSP90 inh, SENP8 block-1, SENP8 block-2, SENP7 block, SENP6 block)
C#CC(=O)N(c1cccc(OC)c1)C(C(=O)NC1CCCC1)c1cccs1 (stereo not drawn)	LGR2 inh 103.9
COc1cccc(-c2ccc([C@H]3[C@@H](CO)N(C(=O)c4ccccn4)[C@H]3C#N)cc2)c1	LGR2 inh 66 (no result: HSP90 inh, SENP8 block-1, SENP8 block-2, SENP7 block, SENP6 block)
Cc1noc(C)c1S(=O)(=O)Nc1ccc2c(c1)C(=O)N([C@H](C)CO)C[C@@H](C)[C@H](CN(C)C)O2	none (no result: HSP90 inh, SENP8 block-1, SENP8 block-2, SENP7 block, SENP6 block)
CC(C)c1ccc(S(=O)(=O)/N=C2/C=C(Sc3ncn[nH]3)C(=O)c3ccccc32)cc1	HSP90 inh 59.6 (no result: LGR2 inh, SENP8 block-1, SENP7 block, SENP6 block)
CC[n+]1c(/C=C/c2ccc(N(C)C)cc2)ccc2ccccc21	SENP8 block-2 47 (no result: SENP8 block-1, SENP7 block, SENP6 block)
Cc1nonc1C(=O)N/N=C/c1ccncc1	none
C[C@H]1CCCCO[C@H](CN(C)Cc2ccc(C(=O)O)cc2)[C@@H](C)CN([C@@H](C)CO)C(=O)c2cc(NS(=O)(=O)c3cccs3)ccc2O1	none (no result: HSP90 inh, SENP8 block-1, SENP8 block-2, SENP7 block, SENP6 block)
CC(c1ccco1)N(C(=O)COc1ccc(Cl)cc1Cl)c1ccccn1 (stereo not drawn)	HSP90 inh 41.5
C[C@H](CO)N1C[C@H](C)[C@H](CN(C)C(=O)Nc2ccc3c(c2)OCCO3)OCc2cn(nn2)CCCC1=O	none (no result: HSP90 inh, SENP8 block-1, SENP8 block-2, SENP7 block, SENP6 block)
COc1cccc(-c2ccc(C3[C@@H]4CN(C(=O)C5CC5)C[C@H]3N4)cc2)c1 (stereo partly drawn)	LGR2 inh 62! (no result: HSP90 inh, SENP8 block-1, SENP8 block-2, SENP7 block, SENP6 block)
Cc1ccc(-n2nc3ccc(N)cc3n2)cc1	SENP8 block-1 80.3, SENP6 block 88.7 (no result: LGR2 inh)
Cc1nc2c(-c3ccc(F)cc3)c(C)nn2c(C)c1CCC(=O)N1CCOCC1	none
C[C@@H]1CN([C@H](C)CO)C(=O)c2c(c3ccccc3n2C)-c2ccccc2CO[C@@H]1CN(C)S(=O)(=O)c1ccc(C(F)(F)F)cc1	LGR2 inh 52.7 (no result: HSP90 inh, SENP8 block-1, SENP8 block-2, SENP7 block, SENP6 block)
CCn1c(C)cc(C(=O)CN2C(=O)c3ccccc3S2(=O)=O)c1C	LGR2 inh 72 (no result: HSP90 inh)
CCN1/C(=C/c2ccc3cc(C)cc(C)c3[n+]2CC)Sc2cc(C)ccc21	LGR2 inh 82, SENP8 block-2 23 (no result: SENP8 block-1, SENP7 block, SENP6 block)
C[C@H]1CN([C@@H](C)CO)C(=O)c2cc(NC(=O)CCCN(C)C)ccc2O[C@@H]1CN(C)C	none (no result: HSP90 inh, SENP8 block-1, SENP8 block-2, SENP7 block, SENP6 block)
Cc1[nH]c2ccccc2c1N=Nc1ccccc1F	none
COc1ccc(C(=O)c2coc3c2C(=O)C(=O)c2ccccc2-3)cc1	SENP8 block-2 82.9 (no result: LGR2 inh)
COC/C=C/C1=CC2=CC(=O)C(C)(OC(=O)c3cnc4ccccc4n3)C(=O)C2=CN1CCc1ccccn1 (stereo not drawn)	none (no result: HSP90 inh, LGR2 inh, SENP8 block-2)
Nc1nc2c(s1)CCc1c-2cnn1-c1ccccc1	SENP6 block 61.7 (no result: LGR2 inh)
CC(=O)c1ccc(NC(=O)c2noc3c2CCC3)cc1	HSP90 inh 21, LGR2 inh 64
COc1ccc(CCNC(=O)C2CCCN(S(=O)(=O)c3cnc[nH]3)C2)cc1OC (stereo not drawn)	none
O=C1C=CC2(O[C@H](c3ccccc3)[C@@H](c3ccccc3)O2)[C@H](Sc2ccccc2O)C1	LGR2 inh 98.7 (no result: HSP90 inh, SENP8 block-1, SENP7 block, SENP6 block)
COc1ccccc1C#Cc1cnc2c(c1)C(=O)N([C@@H](C)CO)C[C@H](C)[C@H](CN(C)C(C)=O)O2	none (no result: HSP90 inh, SENP8 block-1, SENP8 block-2, SENP7 block, SENP6 block)
O=C(Nc1nsc(-c2ccccc2)n1)c1cccs1	SENP7 block 62, SENP6 block 64 (no result: LGR2 inh)
COc1ccc(-c2nc(-c3ccccn3)ncc2S(C)(=O)=O)cc1	none
Nc1cc2nc3ccccc3oc-2cc1=O	SENP8 block-2 44.5 (no result: LGR2 inh)
